Here are results for 30 compounds from PubChem BioAssay AID1377 (University of Pittsburgh Molecular Library Screening Center, 2008).

Hit rate of the full screen: of about 220,000 compounds, about 830 (0.38%) were called active. What follows is part of a selection rich in actives, with near analogues and random picks from the rest. Values without a mark were called inactive.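 The calls were made as follows: active = activation, scaled between plate controls, above about 75% (limit read from the data); inactive = activation under that limit.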

This test in a line: rescue of L929 cells from zVAD death – primary screen (AID 1377).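 Also: 0% = zVAD with DMSO and 100% = DMSO alone without zVAD.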 The note with it: L929 zVAD necroptosis rescue, ATP luminescence, 24 h, at 10 µM, stronger effect = higher value; with zVAD 60 µM unless noted.
As for `CCN(c1ccccc1)S(=O)(=O)c1ccc(C(=O)Nc2nccs2)cc1`, the viability rescue is 0.94%. For `Cc1[nH]c(=O)c(C(=O)/C=C/c2ccccc2)c2c1CCCC2`, the viability rescue is 79.8% [with zVAD 20 µM] (active).

With `COc1cc(/C=N\Nc2nc(-c3cccs3)c(NC(C)=O)s2)ccc1O`, the viability rescue is 2.98%. To `COc1cccc(/C=N/NC(=O)CNC(=O)c2ccc(S(=O)(=O)N3CCOCC3)cc2)c1OC` belongs 0.08%; to `NC(=O)c1ccc(NC(=O)COC(=O)c2ccc([N+](=O)[O-])cc2)cc1`, 1.41%; to `Cc1cccc(-n2nc3c(c2NC(=O)c2ccc(Br)o2)CSC3)c1C`, 0.18% [with zVAD 20 µM].

Turning to `Cc1[nH]c2ccccc2c1SCC(=O)Nc1nccs1`, the viability rescue was 1%. As for `NC1=NC[C@@H](Cc2ccc(O)cc2)N1CC1CCCCC1`, the figure is 0.84%; as for `Cc1cccc(NC(=O)/C=C/c2ccc3c(c2)OCO3)n1`, 0.85% [with zVAD 20 µM]. For the compound `Cc1cc(C(=O)N2CCC(C(=O)O)CC2)c(C(F)(F)F)o1`, the viability rescue was -0.1%.

For the compound `COc1ccc(Nc2ncc(F)c(N3CCOCC3)n2)cc1`, the viability rescue was 75.1% (active). Turning to `CC(C)NC(=O)/C(C#N)=C\c1ccc(N(C)C)c(Br)c1`, the viability rescue was 0.11%. As to `COc1ccc(-n2cnc3cc(C(=O)NC4CCCC4)ccc32)cc1`, the viability rescue was 76.5% (active). As for `Cc1csc(NC(=O)Nc2ccccc2[N+](=O)[O-])n1`, the figure is 0.75%; as for `COc1ccc(N2C(=O)C3C(C2=O)C(C(=O)c2ccccc2)N2CCCC32)cc1` (stereo not given), -0.53%; as for `CCOC(=O)N1CCN(C(=O)COc2ccc(Cl)cc2C)CC1`, 0.53%.

As to `COc1ccccc1NC(=O)CSc1nnc(-c2ccoc2C)n1CCc1ccccc1`, the viability rescue is -0.28% [with zVAD 20 µM]. As for `OCCCNc1nccc(-c2cc(Nc3cccc(Cl)c3)ncn2)n1`, the viability rescue is 103% (active). With `COc1cc(OC)c(OC)cc1/C=N/Nc1ncnc2c1[nH]c1ccc(C)cc12`, the viability rescue is 78.9% (active). As for `COc1cc(NS(=O)(=O)c2ccc(N/C=C(\C=O)c3nc4cc(Cl)ccc4o3)cc2)nc(OC)n1`, the figure is 0.63%; as for `COc1ccc2nc(NC(=O)c3ccc(Br)s3)sc2c1`, 0.35%. On to `COC(=O)C1=C(C(=O)OC)[C@@H]2N(C)c3ccccc3[C@@]23C[C@@H](C(=O)OC)N(C(C)=O)C3=N1`, for which the viability rescue was 0.26%.

As to `Brc1cc(/C=N/n2cnnc2)oc1Br`, the viability rescue was 0.56%. As to `CCC(C)Sc1nnc(-c2c[nH]c3ccccc23)n1CCOC` (stereo not given), the viability rescue was 2.86% [with zVAD 20 µM]. As to `CC[C@H]1CN2CCc3cc(OC)c(OC)cc3[C@@H]2C[C@@H]1C[C@H]1NCCc2cc(OC)c(OC)cc21`, the viability rescue is 79.5% (active). With `COCCN(C(=O)c1ccccc1F)c1c(N)n(Cc2ccccc2)c(=O)[nH]c1=O`, the viability rescue was 1.78%. Take `NS(=O)(=O)c1cccnc1Nc1cccc(Cl)c1`: the viability rescue was -0.92%.

Consider `Cc1cccc(CSc2nc3c(c(=O)n2C)SCC3)c1`, for which the viability rescue was -0.37%. As to `CCCCC(CCC(=O)Nc1ccc(C(=O)OCC)cc1)C(=O)O` (stereo not given), the viability rescue was 0.34% [with zVAD 20 µM]. Turning to `C/C(Cc1ccccc1)=N\NC(=O)CNC(=O)c1ccc2c(c1)OCCO2`, the viability rescue is 0.03%.
